The source of these data is the supplement of paper PMC11417369.

In all, about 25,000 sequences were measured (“ln(normalized median fluorescence intensity)”: median about 9.7, highest 2% from about 11 on). This excerpt belongs to a sample that is enriched for the highest values.

The assay concerns PfAP2-HC AP2 domain (GST-tagged). Kind of assay: gcPBM binding intensity (ln(normalized median fluorescence intensity)); higher = stronger DNA binding. Put shortly: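 DNA-binding domains from P. falciparum, fused to GST and produced in E. coli, were put on an Agilent 4 × 180k double-stranded probe array for 1 h in 1× PBS holding 1% milk, 0.2 mg/ml BSA, 0.5% salmon testes DNA and 0.03% Triton X-100. Probes were primer-extended, 36 bp long and drawn from intergenic genomic regions, with negative controls included. After Alexa488 anti-GST antibody detection and a 488 nm scan, binding intensity was set as the highest Masliner-normalised natural-log median intensity across replicate spots of either probe orientation.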
Regarding “GAATATTAAACAAACACACACACATATATATATATA [CACACA_site3382]”, the “gcPBM binding intensity (ln)” value worked out at 10.7. As for “TAACCATACATACATACACACACACCCACATATATA [CACACA_site8951]”, the “gcPBM binding intensity (ln)” value turned out to be 10.3. For “AATATTTAATTCAACACACATACATATTTATTAAAA [CACACA_site2342]”, the “gcPBM binding intensity (ln)” value was determined as 9.99. Consider “ACGTACTGCCCTAAAGTGCATATATAATATAAACGA [GTGCAC_site9911]”, for which the “gcPBM binding intensity (ln)” value worked out at 9.52. Next, “ACAACAAAAATAAGCACACACAAATATACATACATA [CACACA_site7664]”: 11.3. On to “ATGTAACATAGGAAATGTACATATAAATATAATTTA [XGTACX_site6452]”, for which the “gcPBM binding intensity (ln)” value stood at 9.77. Regarding “AAAAATTTGGCATACACACACACACGCACACGCACA [CACACA_site6422]”, the “gcPBM binding intensity (ln)” value was 10.6.

On to “AACATACATAAACACACACACACACCCACACCCACA [CACACA_site8058]”, for which the “gcPBM binding intensity (ln)” value turned out to be 10.8. The result for “GCACATAAATATATGACACACACACCGATTATATAT [CACACA_site9003]” reads 10.8. In the case of “TGCATATACTCAAGCACACATATATATATATATATA [CACACA_site4733]”, the “gcPBM binding intensity (ln)” value is 9.71. The result for “TATATTATCAAAATGGTGCAATAATTTCTATATTAT [GTGCAC_site9772]” reads 9.49; that for “AAAAAAAAAAAAAACACACACACATAGACCTCCAAT [CACACA_site3563]”, 11.3.

For the sequence “AATATTGTATATAATAAACACACAATATTAAAAATA [CACACA_site8262]”, the “gcPBM binding intensity (ln)” value came out at 10.1. The result for “AATATATGTATATCCACACACATATATATATATATA [CACACA_site1633]” reads 9.96; that for “AAAAAAAAATTAAAAACACACATATAAATAAATATA [CACACA_site6845]”, 9.8; that for “CACTAAAAGAAACACACACACACACCCATATATATA [CACACA_site4151]”, 11. The result for “TTTTTTTTGTGTTCAAGTACAAAATTTTAAAGGTCA [XGTACX_site4011]” reads 9.26; that for “CTTATATTAAAACACACACACGCACAAAACAGAAAT [CACACA_site1462]”, 11. Take “TAAAGTATTACAACCACACACACACCCATATATTAT [CACACA_site4159]”: the “gcPBM binding intensity (ln)” value was 11.1. Consider “TACAAAAGCTATAACATTCACCACATTATAAAAATA [CACACA_negctrl_site1112]”, for which the “gcPBM binding intensity (ln)” value is 9.78. Take “ATATAATATACTTATTGTACTTATTTAAAATACTAA [XGTACX_site4266]”: the “gcPBM binding intensity (ln)” value stood at 9.58.

Consider “CAAAATAAAAATAACACACACATTTATTTATATACA [CACACA_site6679]”, for which the “gcPBM binding intensity (ln)” value was 10.1. Take “GTTATAGAAGCATTCACACACACACCGACATACACA [CACACA_site4914]”: the “gcPBM binding intensity (ln)” value came out at 10.3.

For the sequence “AAAAGAAAAAGAAAAACACACATAAATATAAATATA [CACACA_site1879]”, the “gcPBM binding intensity (ln)” value stood at 10.2. The result for “AAAATATATTAAGGCACACACATACATATTTATATA [CACACA_site7707]” reads 10.2; that for “TGATTATAGACACGCGCACACACAACAAAAAAAAAA [CACACA_site9179]”, 10.1; that for “TTTGGCTAGTTAGGCCGTACATGTAAATAATATATA [XGTACX_site1138]”, 9.47.

On to “ATATACTATTATGTGTGTACATAATAATTTATTATA [XGTACX_site3776]”, for which the “gcPBM binding intensity (ln)” value is 9.75. Next, “AGCCACTTAAAATACACACACACCAAAAAAAAAAAA [CACACA_site5497]”: 10.2; “ATTATGCACCAACACACACACACACCCCTAAAAAAT [CACACA_site2568]”: 10.8. For the sequence “CACAGACACGGACACACACACACAAAAAAAAAAAGA [CACACA_site4436]”, the “gcPBM binding intensity (ln)” value came to 11.3. As to “AGGATACACGGACACACACACATATATATATATATA [CACACA_site4654]”, the “gcPBM binding intensity (ln)” value worked out at 10.6. Turning to “ATAAAATACATATAAACACACATATAAACCGACATA [CACACA_site2477]”, the “gcPBM binding intensity (ln)” value came to 10.1. Next, “AAAAAAATTAGACACACACACACATATAAATATGTA [CACACA_site6618]”: 10.8; “ATAAAAAAAGGACACACACACATATATATATATATA [CACACA_site5662]”: 10.8; “TACATGAATAAACTTACACACACCCATGCATACATA [CACACA_site97]”: 10.4. Next, “CCCCCCCACGGACACACACACATACATACCACATAT [CACACA_site5303]”: 11.3; “TAAAAGGATACATATACACACATATATATATATATA [CACACA_site2791]”: 9.85. Regarding “CATACAGATATATATACACACATACAGATAAATACA [CACACA_site4592]”, the “gcPBM binding intensity (ln)” value amounted to 9.95. Next, “CATACATAGAAACACACACACACACCCACCCACAAA [CACACA_site494]”: 10.6.

On to “ATTAAATGATCAAGGTGTACATTAACAAGAACTATA [XGTACX_site7022]”, for which the “gcPBM binding intensity (ln)” value was determined as 9.72. Next, “TTGTATATATTTATATGTACATATATTACTTTTGCT [XGTACX_site2449]”: 9.83; “AAAATAAAATAAAATACACACATACATACATACAAA [CACACA_site5366]”: 10.2; “TATATATATATATACACACACACACCGATATATATA [CACACA_site8813]”: 10.5. Take “AAAATACACAACATATATATATATATATATATATAT [XGTACX_negctrl_site21]”: the “gcPBM binding intensity (ln)” value came to 9.62. For “TGTACAAATATGTACACACACACATATTTATTTATA [CACACA_site6419]”, the “gcPBM binding intensity (ln)” value stood at 10.2. The result for “TATGTGCCAAGACACACACACATATTTATATTTATA [CACACA_site6360]” reads 10.2; that for “CGTAGCCACACTAACACACACAAATATACACAATCA [CACACA_site7379]”, 10.7. For the sequence TAAGATATAAAAAATGTGCACATTAAAGTATTAATT, the “gcPBM binding intensity (ln)” value amounted to 9.86. Consider “ATCCATTATTTTTGTTGTACGGGTAACTTTAAAAAG [XGTACX_site2226]”, for which the “gcPBM binding intensity (ln)” value is 9.5. With “GTGTACAAAATATGGTAATAAAGTAGTTACATGAAT [CACACA_negctrl_site1775]”, the “gcPBM binding intensity (ln)” value amounted to 9.86. Take “CACGCGCACGAACACACACACACACGCATATAAATA [CACACA_site7103]”: the “gcPBM binding intensity (ln)” value amounted to 11. Next, “ATATGTTTTGTTTACGTGCACTGCTTTGTTTATATA [GTGCAC_site9622]”: 10.5.

In the case of “CATATACACGAACACACACACATATATATATATATA [CACACA_site4437]”, the “gcPBM binding intensity (ln)” value was 10.5. “TTTTAAAGAAAATATTTTATCATTATTTTTTGTACT [CACACA_negctrl_site1648]”: the “gcPBM binding intensity (ln)” value was 9.57. In the case of “TGTTAATTAAAACATCATTAATATTATTAAAAATAC [XGTACX_negctrl_site509]”, the “gcPBM binding intensity (ln)” value came out at 9.36.

Consider “TAAAAAAAAACAGAAACACACATTATTCATATATAT [CACACA_site2049]”, for which the “gcPBM binding intensity (ln)” value worked out at 10.2. For the sequence “TAAAGTATTACAACCACACACACACCGATATATTAT [CACACA_site9382]”, the “gcPBM binding intensity (ln)” value is 10.8. As for “AAAAAACACCCATACACACACACACCGATATATATA [CACACA_site5808]”, the “gcPBM binding intensity (ln)” value is 11.

“ATTTTATATACACTTTGTACTTATTTTATTCTTCTT [XGTACX_site4200]”: the “gcPBM binding intensity (ln)” value was found to be 9.93.

Regarding “AAAAAAAACGGACACACACACATAAATATATATAAA [CACACA_site4260]”, the “gcPBM binding intensity (ln)” value worked out at 11.3. Next, “AAAAAAAAAAATATAACACACAACAAAAAAATATAT [CACACA_site1753]”: 10.4; “TATATGTTAATTTTTTTTTTTTTTTTTTTTTTTATA [CACACA_negctrl_site62]”: 9.26.

On to “ATATAGAAAATGCATACACACTTTATATATATATTT [CACACA_site4658]”, for which the “gcPBM binding intensity (ln)” value was 9.9.

As to “AACACCCACAGACACACACACAAAAATGATTAAAAA [CACACA_site2433]”, the “gcPBM binding intensity (ln)” value turned out to be 10.9. The result for “TTAAAGCACCCATGCACACACACAAAGGAAAAGAAA [CACACA_site233]” reads 10.2. The result for “ACTTCAAAAAAAAAAAAATATATATATATATATTAT [GTGCAC_negctrl_site158]” reads 9.33. For “ATATATCTATATGTGTGTACATATAAGTATTTATAT [XGTACX_site5333]”, the “gcPBM binding intensity (ln)” value was determined as 9.87.

As to “ATGGTACATACATACACACACACAAAAAAAAAAAAA [CACACA_site1578]”, the “gcPBM binding intensity (ln)” value came to 11.3. Take “TCTATTTTTTATATGGTGCATTGTTCTTATTAATAT [GTGCAC_site9392]”: the “gcPBM binding intensity (ln)” value worked out at 9.77. Next, “AGTAACAAAAGAAAAAAATATGCAAACATATATATA [XGTACX_negctrl_site468]”: 9.65; “TACATACAGATATATACACACATATATAATATATAT [CACACA_site4376]”: 10; “AATACTTACCAAAATACACACACACCCAAAATATAT [CACACA_site8559]”: 10.3. In the case of “TAACATATTATATATACATGCATACGTGAACTAATC [TGCATGCA_site888]”, the “gcPBM binding intensity (ln)” value was determined as 9.72.

Take “TATTTATAGATATATACACACATATTTATATTTATA [CACACA_site6441]”: the “gcPBM binding intensity (ln)” value is 9.78. Next, “ATAAATATAGGACACACACACATATTATATATATAT [CACACA_site5658]”: 10.5. As to AAATAAGAACATAGAATGCACTTTTTTTTTTTTTCC, the “gcPBM binding intensity (ln)” value is 9.51. The result for “TATATTTTTATAATAACACACGATATATGTTTAGGA [CACACA_site1283]” reads 9.63; that for “TCTTGATCTTATATATATCTACAATATTTTATACAT [TGCATGCA_negctrl_site569]”, 10.2; that for “AAGGACAACAAACAAACACACACAAAAAAAAAATAA [CACACA_site9263]”, 10.2. As for “TACACCCACCAACACACACACACACTAATAAAAAAA [CACACA_site8060]”, the “gcPBM binding intensity (ln)” value stood at 11.3. On to “TATATATATATATATACACACACACTAATAAAAAAA [CACACA_site8426]”, for which the “gcPBM binding intensity (ln)” value is 11. Consider “TATATACTCAAACACACACACACATACACAGACATA [CACACA_site5025]”, for which the “gcPBM binding intensity (ln)” value was 10.7. The result for “TGTAGTCTGGAGAAGAGTACACAGTATCTGGTAGCT [XGTACX_site2036]” reads 9.72; that for “ATAGTATACAGACACACACACACACCGATATATATA [CACACA_site8511]”, 10.7.

Consider “ATAATGTAAAATAAATGTACGCAATATATAAAAAAT [XGTACX_site5747]”, for which the “gcPBM binding intensity (ln)” value was determined as 10.1.

Turning to “AAGGATATAACATACACACACACACCGATATATATA [CACACA_site6136]”, the “gcPBM binding intensity (ln)” value was found to be 10.6. The result for “AACATATACACGAACACACACACATATATATATATA [CACACA_site502]” reads 11.6; that for “CACACCCACCAACACACACACACACCCACCCATATA [CACACA_site366]”, 11.
